Some test systems named below: RPMI-8226 leukemia; OVCAR-8 ovarian; OVCAR-5 ovarian; OVCAR-4 ovarian; SK-OV-3 ovarian; IGROV1 ovarian; OVCAR-3 ovarian; HS 578T breast; NCI/ADR-RES ovarian; T-47D breast; BT-549 breast; MDA-MB-435 melanoma; SW-620 colon; MCF7 breast; HCT-116 colon; HCC-2998 colon; KM12 colon.
Assay in all cases: NCI-60 one-dose screen, 48 h (100 = growth as untreated, 0 = no growth, -100 = all killed)
Conditions in all cases: 10 µM unless noted

This is part of a sample that, as a whole, favours compounds with a hit. Of some 83,000 tested, about 20% had one in any assay.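 Results are percent growth after 48 hours of single-concentration exposure. 100 means growth as in untreated cells, lower positive values show inhibition; negative values down to -100 show cell death.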 Unmarked numbers belong to inactive results. Calls of active or inactive are those of the source. Rule for the calls: active = growth percent below 10; inactive = the rest.

For the molecule `C/C=C/[C@@H]1C=C[C@@H]2C[C@H](C)CC[C@H]2[C@]1(C)/C(O)=C1/C(=O)[C@H](CO)N(C)C1=O`, the growth was 36.5% in the experiment with RPMI-8226 leukemia; 43.4% in the experiment with OVCAR-8 ovarian; 118% with OVCAR-5 ovarian; 70.5% in the experiment on OVCAR-4 ovarian; 75% with SK-OV-3 ovarian; 57.3% in the experiment with IGROV1 ovarian. The growth in the experiment with OVCAR-3 ovarian is 49.1%; in the experiment with HS 578T breast, 67.9%; with NCI/ADR-RES ovarian, 6.87% (active); with T-47D breast, 74.7%; in the experiment on BT-549 breast, 75.2%; with MDA-MB-435 melanoma, 74.8%. In addition, the growth in the experiment with SW-620 colon was 52.5%; in the experiment with MCF7 breast, 68.3%; with HCT-116 colon, 61.4%; in the experiment on HCC-2998 colon, 57%; with KM12 colon, 47.2%.
For `CC1(C)CC[C@]2(C(=O)N3CCCNCC3)CC[C@]3(C)C(=CC[C@@H]4[C@@]5(C)CCC(=O)C(C)(C)[C@@H]5CC[C@]43C)[C@H]2C1`, the growth with RPMI-8226 leukemia was 98.7%; in the experiment with OVCAR-8 ovarian, 103%; in the experiment on OVCAR-5 ovarian, 104%; in the experiment with OVCAR-4 ovarian it was 116%; in the experiment with SK-OV-3 ovarian, 115%; in the experiment with IGROV1 ovarian, 117%. The growth with HS 578T breast was 106%; in the experiment on NCI/ADR-RES ovarian, 100%; in the experiment on T-47D breast, 100%; with BT-549 breast it was 112%; with MDA-MB-435 melanoma, 112%; with SW-620 colon it was 101%. Moreover, the growth in the experiment on MCF7 breast is 93.6%; in the experiment on HCT-116 colon, 103%; in the experiment on HCC-2998 colon it was 102%; in the experiment with KM12 colon, 105%.
In the case of `O=C(CN1C(=O)CSC1=O)Nc1ccc(C(=O)/C=C/c2cc3ccccc3nc2Cl)cc1`, the growth is -13.2% (active) in the experiment with RPMI-8226 leukemia; 77.7% in the experiment with OVCAR-8 ovarian; 101% in the experiment with OVCAR-5 ovarian; 46.4% in the experiment with OVCAR-4 ovarian; 101% with SK-OV-3 ovarian; 66.9% in the experiment on IGROV1 ovarian. Moreover, the growth in the experiment with OVCAR-3 ovarian was 87.4%; with HS 578T breast it was 82.7%; in the experiment on NCI/ADR-RES ovarian, 89.5%; in the experiment on T-47D breast, 58.7%; in the experiment with BT-549 breast it was 66.1%; in the experiment on MDA-MB-435 melanoma, 25.6%. For the same molecule, the growth in the experiment on SW-620 colon was 95.6%; in the experiment on MCF7 breast, 12.5%; in the experiment on HCT-116 colon it was -45.5% (active); in the experiment on HCC-2998 colon it was 82.1%; in the experiment on KM12 colon it was 62.2%.
Turning to `O=C1c2c(c3c4cccnc4[nH]c3c3ccc4ccccc4c23)C(=O)N1CCN1CCOCC1`, the growth in the experiment on RPMI-8226 leukemia is 42.5%; with OVCAR-8 ovarian, 47.2%; in the experiment with OVCAR-5 ovarian, 98.3%; with OVCAR-4 ovarian it was 84.4%; with SK-OV-3 ovarian it was 86.9%; in the experiment on IGROV1 ovarian, 57.7%. For the same molecule, the growth was 82.1% with HS 578T breast; 47% in the experiment on NCI/ADR-RES ovarian; 65.5% in the experiment on T-47D breast; 65.6% with BT-549 breast; 67.7% in the experiment on MDA-MB-435 melanoma; 47.1% in the experiment on SW-620 colon. Also, the growth with MCF7 breast was 15.9%; in the experiment on HCT-116 colon, 58.1%; with HCC-2998 colon, 82%.
For the molecule `CNC(=O)c1c(NC(=O)c2ccc(F)cc2F)sc2c1CCC(=O)C2`, the growth was -12.3% (active) with RPMI-8226 leukemia; 13.9% in the experiment with OVCAR-8 ovarian; 0.937% (active) in the experiment with OVCAR-5 ovarian; -40.6% (active) in the experiment on OVCAR-4 ovarian; -4.66% (active) in the experiment on SK-OV-3 ovarian; 22.8% in the experiment on IGROV1 ovarian. For the same molecule, the growth in the experiment with OVCAR-3 ovarian was 0.976% (active); in the experiment on HS 578T breast it was 24.5%; in the experiment on NCI/ADR-RES ovarian, 5.72% (active); in the experiment with T-47D breast, -14.2% (active); with BT-549 breast, 6.83% (active); with MDA-MB-435 melanoma, 12.2%. Besides, the growth with SW-620 colon was 5.05% (active); in the experiment on MCF7 breast, 7.35% (active); in the experiment on HCT-116 colon, 7% (active); in the experiment on HCC-2998 colon, 13.5%; in the experiment with KM12 colon, 9.65% (active).
`C=CCn1c(SCC(=O)Nc2cccc(C(=O)/C=C/c3ccccc3)c2)nc2ccccc2c1=O`: the growth in the experiment with RPMI-8226 leukemia is 2.15% (active); in the experiment on OVCAR-8 ovarian it was 83.3%; with OVCAR-5 ovarian it was 101%; with OVCAR-4 ovarian, 88%; in the experiment with SK-OV-3 ovarian it was 122%; with IGROV1 ovarian it was 87.6%. Further, the growth is 99.2% in the experiment on HS 578T breast; 87.1% in the experiment with NCI/ADR-RES ovarian; 78.4% in the experiment on T-47D breast; 107% in the experiment with BT-549 breast; 82.9% in the experiment on MDA-MB-435 melanoma; 12.2% in the experiment with SW-620 colon. Further, the growth is 18.3% with MCF7 breast, -3.91% (active) in the experiment on HCT-116 colon, 96% in the experiment with HCC-2998 colon and 57.5% with KM12 colon.
As to `COc1ccc([C@@H]2[C@@H](O)C(=O)N2c2cc(OC)c(OC)c(OC)c2)cc1Cl`, the growth with RPMI-8226 leukemia was 28.4%; in the experiment with OVCAR-8 ovarian, -11.7% (active); in the experiment on OVCAR-5 ovarian it was 28.9%; in the experiment with OVCAR-4 ovarian, 68.7%; with SK-OV-3 ovarian it was 23.9%; in the experiment with IGROV1 ovarian it was 27.1%. For the same molecule, the growth was 8.59% (active) in the experiment on HS 578T breast; -21.2% (active) in the experiment on NCI/ADR-RES ovarian; 103% in the experiment with T-47D breast; -9.18% (active) with BT-549 breast; -8.49% (active) with MDA-MB-435 melanoma; 17.9% in the experiment on SW-620 colon. Besides, the growth with MCF7 breast is 11.5%; in the experiment on HCT-116 colon, 2.44% (active); in the experiment on HCC-2998 colon, 8.34% (active); in the experiment on KM12 colon, 13.2%.
On to `CC(=O)Nc1cccc(-n2cnc3cc(-c4ccc(O)cc4)ccc32)c1`, for which the growth is 20.3% in the experiment on RPMI-8226 leukemia; 28.8% in the experiment on OVCAR-8 ovarian; 66.7% in the experiment with OVCAR-5 ovarian; 66.4% with OVCAR-4 ovarian; 32.9% with SK-OV-3 ovarian; 41.1% in the experiment with IGROV1 ovarian. Also, the growth was -17.1% (active) in the experiment on HS 578T breast; 18.5% in the experiment on NCI/ADR-RES ovarian; 27.7% in the experiment on T-47D breast; 49.2% in the experiment with BT-549 breast; -17.7% (active) in the experiment with MDA-MB-435 melanoma; 19.4% with SW-620 colon. Moreover, the growth is 31.4% in the experiment on MCF7 breast, 20.8% in the experiment with HCT-116 colon, 79.6% in the experiment with HCC-2998 colon and 20.6% in the experiment on KM12 colon.
On to `CCNC(=O)Oc1ccc(/C(=C(/C)c2ccccc2)c2ccc(OCCN3CCCC3)cc2)cc1`, for which the growth with RPMI-8226 leukemia was 33%; in the experiment with OVCAR-8 ovarian, 89.5%; in the experiment with OVCAR-5 ovarian, 82.3%; in the experiment with OVCAR-4 ovarian, 81.7%; in the experiment with SK-OV-3 ovarian, 95.8%; with IGROV1 ovarian, 80.5%. The growth with OVCAR-3 ovarian is 76.6%; in the experiment with HS 578T breast it was 78.4%; in the experiment on NCI/ADR-RES ovarian it was 76.3%; in the experiment with T-47D breast it was 51.8%; with BT-549 breast it was 70.4%; with MDA-MB-435 melanoma it was 81.6%. Besides, the growth with SW-620 colon is 80.3%; in the experiment with MCF7 breast, 26.9%; in the experiment with HCT-116 colon, 38.3%; with HCC-2998 colon, 93.4%; in the experiment with KM12 colon it was 81.8%.

The values above are taken from PubChem BioAssay (NCI).
